The text below walks through data of PubChem BioAssay (NCATS).

The source made the active and inactive calls. The call rests on the fitted dose curve; in most records, active means well fitted curve in the direction sought with a large enough effect; inconclusive means small, poorly fitted or top-dose-only effect, or effect the other way, or another doubt; inactive means no such curve, though single readings can be large or run the other way.

The nature of this assay: Inducers of the Endoplasmic Reticulum Stress Response (ERSR) in human glioma: Validation (AID 504836). The settings on record: human glioma cells, ER stress response reporter; series mostly up to 38.3 µM. In outline:
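Stably transfected U87-MG human glioma cells carrying a GRP78-based luminescent sensor were seeded at 1000 cells/well, pin-dosed with compounds and incubated 16 h. Luciferase reagent was then added, and end-point luminescence was read after 10 min at room temperature.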
In the case of `Cc1ccc(=O)n(-c2ccccc2)c1`, the call was inactive.
`CSc1ccc(C(=O)c2[nH]c(=O)[nH]c2C)cc1`: the molecule was classed as inactive.
Consider `NC1=NCC2c3ccccc3Cc3ccccc3N12` (stereo not drawn), for which the outcome was inactive.
`O=C(O)c1cccnc1Nc1cccc(C(F)(F)F)c1`: the molecule was classed as inactive.
As to `C=CCc1ccccc1OCC(O)CNC(C)C` (stereo not drawn), the outcome was inactive.
Take `CNC[C@H](O)c1ccc(O)c(O)c1`: the molecule was called inactive.
Regarding `CCCCNc1cc(C(=O)O)cc(S(N)(=O)=O)c1Oc1ccccc1`, the molecule was classed as inactive.
Under `NCCc1ccc(O)c(O)c1` stands “inactive”.
On to `CCCCNc1ccc(C(=O)OCCN(C)C)cc1`, for which the molecule was called inactive.
Turning to `CN1C[C@H](C(=O)N[C@]2(C)O[C@@]3(O)[C@@H]4CCCN4C(=O)[C@H](Cc4ccccc4)N3C2=O)C[C@@H]2c3cccc4[nH]cc(c34)C[C@H]21`, the molecule was called inactive.
As for `CCC(=O)c1ccc2c(c1)N(CCCN(C)C)c1ccccc1S2`, the molecule was classed as inactive.
On to `CN(C(=O)CCCOc1ccc2[nH]c(=O)ccc2c1)C1CCCCC1`, for which the molecule was called inactive.
Regarding `C[C@]12CCC(=O)C=C1CC[C@@H]1[C@@H]2CC[C@@]2(C)[C@H]1CC[C@]2(O)C(=O)CO`, the result was inactive.
Consider `Brc1c(NC2=NCCN2)ccc2nccnc12`, for which the result was inactive.
Regarding `c1cnc(N2CCN(Cc3ccc4c(c3)OCO4)CC2)nc1`, the outcome was inactive.
On to `C#CCN(C)CCCOc1ccc(Cl)cc1Cl`, for which the result was inactive.
As to `C[C@]12C=CC(=O)C=C1CC[C@H]1[C@@H]3C[C@@H](O)[C@](O)(C(=O)CO)[C@@]3(C)C[C@H](O)[C@@]12F`, the result was inactive.
Consider `CC(C(O)c1ccc(O)cc1)N1CCC(Cc2ccccc2)CC1` (stereo not drawn), for which the result was inactive.
Consider `O=C(O)CP(=O)(O)O`, for which the call was inactive.
As to `C[C@]12CCC(=O)C=C1CC[C@@H]1[C@@H]2C(=O)C[C@@]2(C)[C@H]1CC[C@]2(O)C(=O)CO`, the result was inactive.
For the molecule `Clc1ccc(Cn2c(CN3CCCC3)nc3ccccc32)cc1`, the molecule was classed as inactive.
Take `O=C1NCN(c2ccccc2)C12CCN(CCCC(c1ccc(F)cc1)c1ccc(F)cc1)CC2`: the molecule was called inactive.
In the case of `O=C(c1ccc(F)cc1)C1CCN(CCn2c(=O)[nH]c3ccccc3c2=O)CC1`, the molecule was called inactive.
As to `COc1nc(C)nc(Cl)c1NC1=NCCN1`, the call was inactive.
In the case of `NC(N)=N/N=C/c1c(Cl)cccc1Cl`, the molecule was classed as inactive.
Turning to `CCCN(CCC)C(=O)C(CCC(=O)O)NC(=O)c1ccccc1` (stereo not drawn), the call was inactive.
Turning to `COC(=O)[C@@H](N)Cc1ccc(O)c(O)c1`, the result was inactive.
Then `CCN(CC)CCOCCOC(=O)C1(c2ccccc2)CCCC1`, with “inactive”.
Take `C[n+]1cc2c3c(ccc2c2ccc4cc5c(cc4c21)OCO5)OCO3`: the call was inactive.
For the molecule `COc1ccc(CN(CCN(C)C)c2ccccn2)cc1`, the molecule was called inactive.
With `O=C(O)CCc1nc(-c2ccccc2)c(-c2ccccc2)o1`, the molecule was classed as inactive.
`Cn1c(=O)c2c(ncn2C)n(C)c1=O`: the call was inactive.
On to `O=C1CC2(CCCC2)CC(=O)N1CCCCN1CCN(c2ncccn2)CC1`, for which the outcome was inactive.
In the case of `COc1cc(C(=O)OCCCN2CCCN(CCCOC(=O)c3cc(OC)c(OC)c(OC)c3)CC2)cc(OC)c1OC`, the outcome was inactive.
As to `COCCOC(=O)C1=C(C)NC(C)=C(C(=O)OC/C=C/c2ccccc2)C1c1cccc([N+](=O)[O-])c1` (stereo not drawn), the result was inactive.
As for `c1ccc([C@H]2CN3CCSC3=N2)cc1`, the molecule was classed as inactive.
`CCN(CC)CCCN(c1ccccc1)C1Cc2ccccc2C1`: the molecule was called inactive.
Regarding `Clc1ccccc1C(c1ccccc1)(c1ccccc1)n1ccnc1`, the call was inactive.
